The assay in a line: NCI Yeast Anticancer Drug Screen. Data for the CLN2oe strain (AID 163).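 Further: 0% = growth of vehicle-only control cultures.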 The note with it: S. cerevisiae CLN2oe strain, hits give high values. The method, then:
Growth inhibition of yeast strains with defined genetic alterations is measured as a screen for potential anti-cancer activity. Selected strains with alterations in DNA damage repair or cell cycle control were exposed to compounds and growth inhibition was measured relative to vehicle treated controls. The strain used in this assay is CLN2oe

About 79,000 compounds went through this panel and 15% of them were active in at least one assay; those are over-represented in the sample as a whole. Values without a mark were called inactive. Calls of active or inactive are those of the source. No stated cut-off is given here; in the data, active means growth inhibition above about 70%; inactive means the rest.

For `CCO/C=C1\SC(=S)N(c2ccc(OCC)cc2)C1=O`, the growth inhibition was -8% (at 1.2 µM); -1% (at 3.7 µM); 4% (at 11.0 µM); 21% (at 33.0 µM); 57% (at 100.0 µM).

For the compound `O=C1c2cccc3cccc(c23)C(=O)N1CCNCCN1C(=O)c2cccc3cccc(c23)C1=O`, the growth inhibition (at 1.2 µM) is -1%; the growth inhibition (at 3.7 µM) is -2%; the growth inhibition (at 11.0 µM) was 4%; the growth inhibition (at 33.0 µM) was -1%; the growth inhibition (at 100.0 µM) is -1%.

With `CCOP(=O)(OCC)/C(C#N)=C/c1cccc(Oc2ccccc2)c1`, the growth inhibition was -12% (at 1.2 µM); -23% (at 3.7 µM); 42% (at 11.0 µM); 97% (active) (at 33.0 µM); 97% (active) (at 100.0 µM).

For the compound `COC(=O)C(Cc1c[nH]c2ccccc12)N1CN(C)c2ccccc2C1=O` (stereo not given), the growth inhibition (at 1.2 µM) was 4%; the growth inhibition (at 3.7 µM) was 1%; the growth inhibition (at 11.0 µM) was 3%; the growth inhibition (at 33.0 µM) was 7%; the growth inhibition (at 100.0 µM) was 99% (active).

As for `Cc1cc(C)c(S(=O)(=O)c2ccc(Cl)cc2)c(C)c1`, the growth inhibition is -8% (at 1.2 µM); -15% (at 3.7 µM); -22% (at 11.0 µM); -13% (at 33.0 µM); -2% (at 100.0 µM).

Take `N#CC1OB(O)c2ccccc21` (stereo not given): the growth inhibition reads like this: (at 1.2 µM) 0%; (at 3.7 µM) -2%; (at 11.0 µM) 1%; (at 33.0 µM) -7%; (at 100.0 µM) -2%.

With `CN(C)CC(CN(C)C)C(=O)/C=C/c1ccc(Cl)cc1Cl`, the growth inhibition by setting is: (at 1.2 µM) -1%; (at 3.7 µM) -3%; (at 11.0 µM) -1%; (at 33.0 µM) 98% (active); (at 100.0 µM) 97% (active).

With `Cc1ccccc1NC(=O)c1c(C)oc2c1C(=O)c1ccccc1C2=O`, the growth inhibition is -13% (at 1.2 µM); 19% (at 3.7 µM); 9% (at 11.0 µM); 39% (at 33.0 µM); 87% (active) (at 100.0 µM).

These data come from PubChem BioAssay (NCI).
